# PubChem BioAssay
# A number with no mark means an inactive call. Calls of active or inactive are those of the source. Cut-off read from the data, not from the text of the source, unless noted: active = inhibition above about 44%; inactive = the rest.
# Tests used:
# [1] = StAR promoter reporter inhibitors, counter-screen for LRH-1 inverse agonist project, cell-based, luminescence, high throughput (AID 651611; in the data active = inhibition above about 28%); details: StAR promoter luciferase reporter counterscreen, at 3.6 µM, stronger effect = higher value
# [2] = target: Nuclear receptor subfamily 5 group A member 2 (Homo sapiens) (UniProt O00482); test: LRH-1 (NR5A2) inverse agonists, retest, confirmation, cell-based, luminescence (AID 651613; in the data active = inhibition above about 42%;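 note: HEK293T cells co-transfected with LRH-1 and StAR promoter luciferase reporter; 0% = vehicle wells and 100% = parental cells lacking receptor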); details: cell-based LRH-1 luciferase reporter, inverse agonism; at 3.6 µM; stronger effect = higher value
# Sequence of Nuclear receptor subfamily 5 group A member 2 (Homo sapiens) (O00482 whole entry, looked up): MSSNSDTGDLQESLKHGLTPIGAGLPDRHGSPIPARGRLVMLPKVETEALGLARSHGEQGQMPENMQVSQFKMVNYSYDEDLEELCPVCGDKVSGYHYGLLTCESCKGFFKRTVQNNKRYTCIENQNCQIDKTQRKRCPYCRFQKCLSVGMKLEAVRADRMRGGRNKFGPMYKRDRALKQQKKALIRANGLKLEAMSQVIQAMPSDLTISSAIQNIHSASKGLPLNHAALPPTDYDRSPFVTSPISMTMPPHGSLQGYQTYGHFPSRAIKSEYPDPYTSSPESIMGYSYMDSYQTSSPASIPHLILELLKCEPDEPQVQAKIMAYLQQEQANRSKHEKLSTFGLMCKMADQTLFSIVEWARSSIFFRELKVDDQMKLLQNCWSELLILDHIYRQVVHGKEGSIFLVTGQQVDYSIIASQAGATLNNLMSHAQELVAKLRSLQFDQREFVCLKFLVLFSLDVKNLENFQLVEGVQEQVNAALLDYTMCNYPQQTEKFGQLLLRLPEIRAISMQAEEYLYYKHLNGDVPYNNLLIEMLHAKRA
# [3] = target: Steroidogenic factor 1 (Homo sapiens) (UniProt Q13285); test: SF1 (NR5A1) inverse agonists, counter-screen for LRH-1 inverse agonist project, cell-based, luminescence, high throughput (AID 651614); details: cell-based SF1 luciferase reporter, at 3.6 µM, stronger effect = higher value;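 note: cells cotransfected with StAR promoter reporter and SF1 expression vector; 0% = vehicle on cells with receptor and 100% = vehicle on cells lacking receptor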
# Sequence of Steroidogenic factor 1 (Homo sapiens) (Q13285 whole entry, looked up, the tested form may be a part): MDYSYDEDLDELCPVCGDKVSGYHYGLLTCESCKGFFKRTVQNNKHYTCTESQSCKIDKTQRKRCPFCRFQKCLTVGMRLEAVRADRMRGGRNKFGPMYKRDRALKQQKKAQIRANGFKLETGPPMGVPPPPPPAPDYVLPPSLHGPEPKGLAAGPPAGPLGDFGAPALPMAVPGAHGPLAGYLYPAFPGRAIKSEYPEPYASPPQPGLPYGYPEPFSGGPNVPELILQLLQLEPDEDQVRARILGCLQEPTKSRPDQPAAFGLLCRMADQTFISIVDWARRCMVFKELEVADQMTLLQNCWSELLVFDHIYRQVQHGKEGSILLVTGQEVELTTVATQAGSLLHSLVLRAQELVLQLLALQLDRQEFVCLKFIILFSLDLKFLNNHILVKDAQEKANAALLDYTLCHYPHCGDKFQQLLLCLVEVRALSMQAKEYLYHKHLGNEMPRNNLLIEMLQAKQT
# [4] = VP16 transactivation reporter inhibitors, counter-screen for LRH-1 inverse agonist project, cell-based, luminescence, high throughput (AID 651615; in the data active = inhibition above about 33%); details: Gal4-VP16 luciferase reporter cells, at 3.6 µM, stronger effect = higher value
SMILES,inhibition [1],inhibition [2],inhibition [3],inhibition [4]
Cc1ccccc1Oc1nc2c(C)cccn2c(=O)c1/C=C(\C#N)C(=O)NC1CCS(=O)(=O)C1 (centres undefined),8.01%,52.6% (active),51.3% (active),18.6%
Clc1ccc(Cn2ncc3c(NCc4ccccc4)ncnc32)cc1,43.3% (active),59.4% (active),51.4% (active),14.4%
O=C(CSc1nnc(CNC(=O)c2c(F)cccc2F)o1)Nc1ccc2c(c1)OCCO2,9.56%,44.6% (active),54.6% (active),-8.58%
O=C1C=C(NCCc2ccccc2)C2(CCCCC2)O1,3.62%,59.9% (active),49.5% (active),-3.99%
CC(NC(=O)CCl)c1ccc(Cl)c(Cl)c1 (centres undefined),32.8% (active),69.4% (active),67.3% (active),-15.3%
Cc1ccc(NC(=O)CSc2sc3c(O)cc(=O)[nH]c3c2C#N)c(F)c1,7.65%,57.1% (active),41.9%,-9.48%
CC1CCC2(CC1)NC(=O)N(CC(=O)Nc1ccc3c(c1)OCCCO3)C2=O (centres undefined),10.5%,46.8% (active),44.8% (active),-7.87%
COc1ccc(NC(=O)COC(=O)CNC(=O)c2cc(OC)c(OC)c(OC)c2)cc1,8.08%,42.9% (active),50.5% (active),-7.21%
COc1cc(/C=N/Nc2snc(SC)c2C#N)ccc1O,13.1%,28.3%,44.1% (active),-90.8%
C#CCSc1nsc(SCC#C)c1C#N,3.79%,53.4% (active),50.9% (active),-20%
Nc1ccc(Oc2ccc(Cl)cc2)cc1,1.47%,35.2%,31%,-7.96%
CCc1c(O)nc(SCC(=O)Nc2ccc(OC)cc2)n(C2CCCCC2)c1=O,13.3%,55.5% (active),51.4% (active),5.01%
CCc1cc(=O)[nH]c(SCC(=O)Nc2ccc3c(c2)OCCO3)n1,4.24%,40.6%,45.7% (active),0.13%
CCCc1cc(=O)oc2cc(OCC(=O)NC3CC(C)(C)NC(C)(C)C3)ccc12,-0.91%,53% (active),45.7% (active),2.6%
CC1CCC2(CC1)NC(=O)N(CC(=O)Nc1ccc(N3CCOCC3)cc1)C2=O (centres undefined),11.8%,45.8% (active),37.4%,-8.77%
CCOC(=O)c1ccc(N2CCN(C(=O)c3ccccc3)CC2)c(NC(=O)c2ccco2)c1,26.2%,38.6%,40.9%,-26.2%
O=C(Cc1ccc(Cl)cc1Cl)Nc1ccncc1,16.2%,76.1% (active),72.9% (active),48.6% (active)
O=C(Nc1ccc(S(=O)(=O)N2CCCC2)cc1)c1ccc([N+](=O)[O-])o1,26.2%,58.8% (active),62.7% (active),15.1%
CCOc1cc(/C=N/n2nnnc2N)ccc1OCc1c(C)no[n+]1[O-],12.5%,53.2% (active),56.4% (active),-7.92%
CCN1C(=O)c2cccc3c(S(=O)(=O)Nc4ccccc4O)ccc1c23,38.4% (active),34.1%,36.2%,-88.6%
COc1ccc(NC(=O)c2cc(-c3cc(F)ccc3OC)n[nH]2)cc1OC,28.8% (active),43.6% (active),49.4% (active),52% (active)
O=C(NNc1ccc([N+](=O)[O-])cc1[N+](=O)[O-])c1ccco1,12.4%,57.6% (active),60% (active),3.35%
COc1ccc(Cc2c(-c3cccc(Cl)c3)nc3cc(C)c(Br)c(C)n23)c(C)c1,3.35%,41.3% (active),36.9%,-4.66%
CCc1nc(SCC(=O)N2CCc3cc(OC)c(OC)cc3C2)c(C#N)cc1C,3.35%,47.4% (active),45.4% (active),1.24%
O=[N+]([O-])c1ccc(N2CCCC2)cc1N1CCCC1,9.77%,56.8% (active),60.4% (active),8.32%
CCCc1cc(=O)oc2cc(C)cc(OCC(=O)Nc3ccccn3)c12,2.99%,60.1% (active),61.8% (active),3.1%
